# Measurements as given in PubChem BioAssay.
# Where “and” joins values, the source holds several entries; their conditions need not be identical. Equal values may be shown once. Calls of active or inactive are those of the source. Unless noted, no rule for the calls is given here.
# Assays:
# [1] = circadian clock period modulators, cell-based, LOPAC library, luminescence reporter (AID 2774); conditions: circadian reporter cells, at 7 µM, actives lie on both sides;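 also: values are relative to mean of DMSO wells on each plate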
# [2] = system: Hepatitis C virus NS3 helicase; experiment: HCV NS3 helicase inhibitors, primary screen, biochemical, fluorescence polarization, LOPAC1280 library (AID 687035; in the data active = inhibition above about 37%); conditions: Purified HCV NS3 helicase, Cy5-dT15 ssDNA binding fluorescence polarization; stronger effect = higher value; concentration not given here
# [3] = Cy5 fluorescence quenching or enhancement artefacts, artefact control for HCV NS3 helicase inhibitor project, biochemical, LOPAC1280 (AID 687037); conditions: Cy5-DNA-NS3h complex fluorescence interference counterscreen
# [4] = system: Aerobactin synthetase IucA (Klebsiella pneumoniae); experiment: IucA aerobactin synthetase inhibitors, biochemical, Tocris library, absorbance (AID 1345561); conditions: purified IucA enzyme assay, absorbance (OD) read-out; stronger effect = lower value;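 tested at 8 µM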;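 also: 100% = enzyme without compound and 0% = no enzyme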
# [5] = sensitizers of A549 cells to miR-34 induction, primary screen, imaging, A549 dox-inducible miR-34, nuclei and caspase counts (AID 1347080;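 active = compounds whose cell count with miR-34 switched on is under 0.7 times the count with it off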); conditions: A549 miR-34 inducible, Hoechst nuclei count, 48 h
# [6] = phospholipid biosynthesis inhibitors in animal cells, primary screen, cell-based, LOPAC library, screen 4 (AID 1347384); conditions: phospholipid biosynthesis inhibition screen, at 10 µM
# [7] = viability rescue of complex I mutant cybrids, primary screen, cell-based, galactose medium, ATP luminescence (AID 1645843;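 active = z-score of at least 1.8 in each of two replicates, scored against plate mean and spread of sample wells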;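 also: positive z means more ATP and so rescue of galactose-driven cybrid death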); conditions: complex I mutant cybrid cells, 72 h, stronger effect = higher value
# [8] = stronger effect = lower value, cell number ratio, induced over uninduced
# [9] = measured here: relative caspase fold change +Dox/-Dox
# [10] = measured here: total cells with miR-34 induction, stronger effect = lower value
# [11] = measured here: total cells without miR-34 induction
Compound,period change [1],inhibition [2],fluorescence ratio (interference) [3],remaining activity [4],"fold change [5, 8]","fold change [5, 9]","cell count [5, 10]","cell count [5, 11]",outcome [6],z-score [7]
O=C(O)C1=CCCN(CCON=C(c2ccccc2)c2ccccc2)C1,-0.05 h (inactive),1% (inactive),1 (inactive),122% (inactive),1.08 (inactive) and 0.953 (inactive),0.8 and 1.02,9470 and 9840,8800 and 10300,inactive,0.145 (inactive) and -0.05 (inactive)
Cc1cccc(/C=C/c2ccccc2)n1,0.01 h (inactive),0% (inactive),1 (inactive),108% (inactive),0.995 (inactive) and 0.915 (inactive),1.79 and 0.591,9190 and 8490,9240 and 9280,inactive,1.12 (inactive) and 0.09 (inactive)
NCC(O)(CS(=O)(=O)O)c1ccc(Cl)cc1 (stereo not given),0.035 h (inactive),-2% (inactive),1 (inactive),105% (inactive),0.977 (inactive),2.17 and 0.803,9480 and 8580,9700 and 8780,inactive,0.265 (inactive) and -0.115 (inactive)
CC(C)(C)NCC(O)COc1cccc2[nH]c(=O)[nH]c12 (stereo not given),-0.075 h (inactive),-3% (inactive),1 (inactive),89.1% (inactive),0.952 (inactive) and 0.913 (inactive),1.58 and 1.07,9940 and 8700,10400 and 9520,inactive,0.24 (inactive) and 0.505 (inactive)
Cn1cc(C(=O)OCC2CCN(CCNS(C)(=O)=O)CC2)c2ccccc21,0.07 h (inactive),-1% (inactive),1 (inactive),123% (inactive),1.06 (inactive) and 0.932 (inactive),1.51 and 0.946,9310 and 9140,8780 and 9810,inactive,-0.825 (inactive) and -0.425 (inactive)
NC[C@@H]1O[C@H](C23CC4CC(CC(C4)C2)C3)Cc2c1ccc(O)c2O,0.01 h (inactive),-3% (inactive),0.9 (inactive),123% (inactive),1.09 (inactive) and 0.908 (inactive),1.75 and 0.979,4260 and 7980,3890 and 8790,inactive,-1.5 (inactive) and -0.775 (inactive)
CC(/C=C/c1cccc(Oc2ccc(F)cc2)c1)N(O)C(N)=O (stereo not given),-0.095 h (inactive),0% (inactive),1 (inactive),129% (inactive),1.07 (inactive) and 0.882 (inactive) and 0.954 (inactive),1.69 and 1.06 and 0.78,8210 and 4190 and 6640,7700 and 4750 and 6960,inactive,-1.33 (inactive) and -0.775 (inactive)
O=c1onc2cnc3ccccc3n12,0.13 h (inactive),0% (inactive),1 (inactive),108% (inactive),1.09 (inactive) and 0.945 (inactive) and 0.946 (inactive),1.29 and 1.08 and 0.805,8010 and 5220 and 7630,7350 and 5530 and 8060,inactive,0.125 (inactive) and 0.635 (inactive)
COc1cc2c(CCNC(C)=O)c[nH]c2cc1Cl,-0.08 h (inactive),-1% (inactive),1 (inactive),94.8% (inactive),1.06 (inactive) and 0.902 (inactive),2.61 and 0.855,9840 and 8550,9250 and 9470,inactive,0.525 (inactive) and -0.185 (inactive)
Cc1cccc(C(=O)NCN2CCN(c3ccccc3C#N)CC2)c1,0.095 h (inactive),-3% (inactive),1 (inactive),92.5% (inactive),0.97 (inactive) and 0.957 (inactive),0.725 and 1.8,9570 and 9300,9870 and 9720,inactive,-0.125 (inactive) and 0.395 (inactive)
N[C@@H](CS(=O)O)C(=O)O,0.04 h (inactive),-5% (inactive),0.9 (inactive),124% (inactive),1.01 (inactive) and 0.998 (inactive),1.54 and 0.698,10700 and 8340,10600 and 8360,inactive,0.58 (inactive) and 0.25 (inactive)
COC(=O)[C@H](NC(=O)c1cc(-c2ccccc2)nc2ccccc12)c1ccccc1,-0.11 h (inactive),-1% (inactive),1 (inactive),100% (inactive),1 (inactive) and 0.927 (inactive),0.906 and 0.535,9010 and 8560,8980 and 9240,inactive,0.22 (inactive) and -0.03 (inactive)
O=C1NC(c2cccc([N+](=O)[O-])c2)=CCN1c1ccccc1O,-0.125 h (inactive),-4% (inactive),1 (inactive),111% (inactive),0.967 (inactive) and 1.03 (inactive) and 0.928 (inactive),1.12 and 1.35 and 0.882,10200 and 5990 and 8100,10600 and 5810 and 8730,inactive,-0.245 (inactive) and 1.08 (inactive)
CC#CCOC(=O)c1c(C)nc2sc3c(c2c1N)CCC(O)C3 (stereo not given),-0.09 h (inactive),-3% (inactive),1 (inactive),102% (inactive),0.861 (inactive) and 0.824 (inactive),0.901 and 1,7740 and 5720,8990 and 6940,inactive,-1.22 (inactive) and -0.71 (inactive)
